# Bioassay records: PubChem, Johns Hopkins Ion Channel Center
# KCNQ2 pot = potentiators of rat KCNQ2 potassium channel. O88943. CHO-K1 KCNQ2, FluxOR thallium flux fluorescence; hits give high values. B-score at 10 µM. actives 0.54% (n = 310,000);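 active = fluorescence ratio B-score at least 3 SD of library B-scores, with initial fluorescence B-score within 3 of them, cut at about 5.3 in these data; same plate scores as AID 2156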;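 also: B-score of peak minus minimum over baseline fluorescence ratio after K+ and Tl+ stimulus; positive B-score means potentiation of KCNQ2 with more thallium influx and brighter signal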
# KCNQ2 block = inhibitors of rat KCNQ2 potassium channel. O88943. actives 1.1% (n = 310,000). B-score at 10 µM. AID 2156. CHO-K1 KCNQ2, FluxOR thallium flux, 20 min; hits give low values;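 active = fluorescence ratio B-score at most minus 3 library SDs, with starting brightness B-score within 2 library SDs, cut at about -5.5 in these data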
# Kir21 confirm = confirmation of mouse Kir2.1 potassium channel inhibitors | shares compounds with KCNQ2 pot | Kir2.1-expressing cells, FluxOR thallium flux fluorescence; hits give low values | Tl flux remaining, % of negative control (hits give low values), % at 10 µM | actives 41% (n = 2,300);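 active = Primary-screen hit whose thallium flux fell at least 3 control SD below untreated wells in both duplicates, with normal baseline fluorescence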;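 also: 0% = blank wells without stimulus and 100% = stimulated no-compound controls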
# HEK293 ctr = counter-screen for Kir2.1 inhibitors: effect in parental HEK293 cells; shares compounds with KCNQ2 pot; FluxOR thallium flux fluorescence; 0% = unstimulated blank wells; FluxOR signal as % of negative control (100 = no effect), % at 10 µM; actives 19% (n = 2,300);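 active = dye signal at least 3 control SD above or below untreated wells in both duplicates, raw fluorescence within 3, either direction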;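 also: percent is based on the flux ratio of peak minus minimum fluorescence over baseline F0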
# CHO-K1 ctr = alters thallium flux in parental CHO-K1 cells, KCNQ2 counter-screen; FluxOR thallium flux fluorescence; zero = vehicle mean+3SD, 100% = vehicle-minus-blank window; actives 43% (n = 1,200); activity increase over 3SD of controls, % at 10 µM; shares compounds with KCNQ2 pot; AID 2282;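 active = signal rise of at least 3 SD above the untreated control mean, in both duplicate wells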;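 also: counter screen of KCNQ2 potentiator hits so any rise reflects channel-independent effects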
# KCNQ1 sel pot = selectivity of KCNQ2 potentiators: effect on human KCNQ1; shares compounds with KCNQ2 pot; CHO KCNQ1 stable, FluxOR thallium flux fluorescence; beyond 3SD, as % of vehicle-control signal; activation over 3SD threshold, % at 10 µM; actives 28% (n = 1,200); AID 2283;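 active = fluorescence ratio rise of at least 3 SD of vehicle wells above their mean, in both replicate wells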;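 also: 0% = vehicle mean plus 3 SD and 100% = vehicle minus unstimulated blank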
# KCNQ2 pot confirm = rat KCNQ2 channel potentiator confirmation. shares compounds with KCNQ2 pot. CHO-KCNQ2 cells, FluxOR thallium flux fluorescence. potentiation, less the hit threshold, % at 10 µM. actives 68% (n = 1,200). AID 2287;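 active = fluorescence ratio rising 3 SD or more over the vehicle control mean in both replicates, plus primary screen hit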;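 also: peak minus minimum thallium fluorescence divided by baseline after K/Tl stimulus; 0% = vehicle mean plus 3 SD and 100% = vehicle minus unstimulated blank difference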
# Kir21 spec = tests whether KCNQ2 potentiators also affect mouse Kir2.1 | shares compounds with KCNQ2 pot | HEK293 Kir2.1, FluxOR thallium flux fluorescence | activity over 3SD threshold, % at 10 µM | actives 2% (n = 1,200);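 active = fluorescence ratio rise of at least 3 SD above the vehicle-control mean, seen in both replicates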;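 also: 0% = vehicle mean plus 3 SD and 100% = vehicle minus no-stimulus blank window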
# KCNQ2 W236L pot = potentiates the retigabine-insensitive rat KCNQ2 W236L mutant channel; AID 2558; actives 10% (n = 940); current increase over 3SD of negative controls (%), hits give high values, % at 25 µM; CHO KCNQ2-W236L, automated patch clamp current; shares compounds with KCNQ2 pot;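 active = current increase at least 3 SD of the untreated controls above them in both duplicate recordings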
# Starred values were filed as active, the others as inactive; i = inactive; . = not tested or not shown. Shown are actives, neighbours in structure and some others; about 1.6% of the full set was active somewhere.
SMILES,KCNQ2 pot,KCNQ2 block,Kir21 confirm,HEK293 ctr,others
C=CCn1c(SCc2ccc(Br)cc2F)nc2cc(C(=O)O)ccc2c1=O,5.35*,i,i,i,CHO-K1 ctr=-14.9;KCNQ1 sel pot=-20.1;KCNQ2 pot confirm=-2.0;Kir21 spec=-29.3;KCNQ2 W236L pot=i
CCCCCCCOC(=O)C[N+](C)(C)CCOC1CC2CCC1(C)C2(C)C (stereo not given),.,i,15.5%*,i,
C/C=C/C(=O)Nc1cccc(C(F)(F)F)c1,2.06,i,.,.,
O=C(COC(=O)c1ccc(O)cc1)NCCCc1ccccc1,.,i,.,.,
CC(COc1ccccc1Cc1ccccc1)N1CCCCC1 (stereo not given),0.23,i,i,i,
OCCNCc1ccc(OCc2ccc(Cl)cc2Cl)cc1,.,i,31.0%*,i,
Cc1ccc(C(=O)N2CCN(c3ncccn3)CC2)cc1S(=O)(=O)N1CCCCC1,.,i,.,.,
COc1ccc(CN2CCN(C3CCC3)CC2CCO)c(F)c1 (stereo not given),13.1*,i,i,i,CHO-K1 ctr=-13.0;KCNQ1 sel pot=-18.0;KCNQ2 pot confirm=-7.9;Kir21 spec=-27.0
CCS(=O)(=O)N1CCC(NC(=O)C(Cc2cc(OC)ccc2OC)NC(C)=O)CC1 (stereo not given),0.68,i,i,i,
Cc1cc(C(=O)COC(=O)C2=COCCO2)c(C)n1-c1cccc(F)c1,0.13,i,.,.,
Cc1ccc(NS(=O)(=O)c2cccc(C(=O)N(C)Cc3cccs3)c2)cc1,.,i,.,.,
COc1cccc(C(=O)NNC2=C(C(=O)C(F)(F)F)CCC2)c1,6.38*,i,i,i,CHO-K1 ctr=3.0*;KCNQ1 sel pot=-6.7;KCNQ2 pot confirm=20.6*;Kir21 spec=-27.9;KCNQ2 W236L pot=i
O=C(NCc1ccc2c(c1)OCO2)C(=O)NCC1OCCCN1S(=O)(=O)c1ccc(F)cc1 (stereo not given),0.05,i,.,.,
COCCNC(=O)C1Cc2cc(S(=O)(=O)N3CCCC3)ccc2N1C(C)=O (stereo not given),0.93,i,.,.,
Cc1cc(Nc2cccc([N+](=O)[O-])c2)c2cccc(C)c2n1,.,i,.,.,
CN(C)CCCN(C(=O)c1ccc(Br)s1)c1nc2cc3c(cc2s1)OCCO3,.,i,i,i,
O=C(NNC1=C(C(=O)C(F)(F)F)CCC1)c1ccc(Br)cc1,4.77,i,.,.,
CN(C)CCN1C(=O)c2oc3ccccc3c(=O)c2C1c1cccc(Br)c1 (stereo not given),.,i,.,.,
Cc1ccc(-c2nn(-c3ccccc3)cc2CSC(=N)N)cc1,.,i,i,i,
C=CCN(CC=C)C(=S)NC(=O)c1ccc(OC)cc1,2.95,i,.,.,
C[C@@H]1CN(C(=O)c2nc3ccc(Cl)cn3c2CNCC[C@@H]2C[C@@H]3C=C[C@H]2C3)C[C@H](C)O1,.,i,.,.,
Brc1ccc(CNCc2cccs2)cc1,.,i,.,.,
Cc1ccc2nc(NCc3ccccc3)[nH]c2c1,.,i,22.5%*,i,
O=C1c2ccsc2SCCN1Cc1c(F)cccc1Cl,.,i,.,.,
CSCC[C@H](NC(=O)[C@@H]1Cc2ccccc2CN1)C(=O)NC[C@H]1CC[C@H](C(=O)O)CC1,.,i,.,.,
C(#CCN1CCCC1)CC(c1ccccc1)c1ccccc1,.,i,40.5%*,i,
O=C(NN1C(=O)/C(=C/c2ccc(O)c(O)c2)SC1=S)c1ccccc1,.,i,.,.,
